Experimental findings from PubChem BioAssay AID1851 (National Center for Advancing Translational Sciences (NCATS), 2009) are described below.

The campaign covered roughly 16,000 compounds. About 5,800 (36%) were called active. Not shown: some 23% with an inconclusive outcome. Some of the results follow. Unmarked numbers belong to inactive results. Calls come from the whole dose curve; as a rule, active = well fitted curve in the direction sought with a large enough effect; inconclusive = small, poorly fitted or top-dose-only effect, or effect the other way; inactive = no such curve, though single readings can be large or run the other way.
% is set by controls: 0 for no effect and ±100 for the full control effect.

The target of the test is Cytochrome P450 2C19 (Homo sapiens) (UniProt P33261). As to the kind of experiment: Cytochrome panel assay with activity outcomes. To be noted: recombinant CYP, pro-luciferin dealkylation, luminescence, p450-cyp2c19; series mostly up to 57.1 µM; activity, negative = inhibition: at the top concentration.
Sequence of Cytochrome P450 2C19 (Homo sapiens) (P33261 whole entry, looked up): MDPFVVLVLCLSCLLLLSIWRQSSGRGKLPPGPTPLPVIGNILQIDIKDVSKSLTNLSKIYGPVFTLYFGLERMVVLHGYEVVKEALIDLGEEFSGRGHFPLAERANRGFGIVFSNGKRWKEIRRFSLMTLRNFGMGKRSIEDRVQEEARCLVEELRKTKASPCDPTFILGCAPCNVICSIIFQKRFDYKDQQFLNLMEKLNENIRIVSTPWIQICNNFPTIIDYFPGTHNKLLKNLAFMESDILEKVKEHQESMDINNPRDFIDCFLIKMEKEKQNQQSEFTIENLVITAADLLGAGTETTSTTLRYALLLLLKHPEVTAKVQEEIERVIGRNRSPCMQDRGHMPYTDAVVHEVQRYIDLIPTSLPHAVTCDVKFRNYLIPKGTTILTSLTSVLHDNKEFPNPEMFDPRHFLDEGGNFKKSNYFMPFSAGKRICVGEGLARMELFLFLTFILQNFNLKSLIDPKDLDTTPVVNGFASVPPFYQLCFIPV
On to `C=C1C(=O)O[C@@H]2[C@H]3O[C@]3(C)CCC=C(C)CC[C@@H]12`, for which the “activity, negative = inhibition” value is -30%.
As a reminder, the AC50 is the midpoint of the concentration-response curve, whichever way the signal moves. With `CCOc1ccc(-c2nn(-c3ccccc3)cc2/C=C(\C#N)S(=O)(=O)c2ccccc2)cc1C`, the “activity, negative = inhibition” value is -13.4%.
For `O=C(Nc1ccc(F)cc1)c1ccc(-n2ccnc2)nc1`, the concentration at half-maximal activity (AC50) was 70.8 nM (active).
On to `CCN1C(=O)[C@H]2[C@H]3[C@H](O)[C@H](O)C/C(=N/OC[C@@H](C)[C@H](OCc4ccccc4)C(C)C)[C@@H]3CC[C@@H]2C1=O`, for which the activity, negative = inhibition is -18.6% [at 11.4 µM].
Still for that read-out and setting: the result for `O=c1c(-c2ccc(Cl)cc2)nc2cnc(N3CCOCC3)nc2n1CCc1ccccc1` reads -18.1%; that for `COCCNc1ncnc2ccc(-c3ccc(C(=O)N(C)C)cc3)cc12`, 6.62%.
In the case of `CCCNC(=O)CC(NS(=O)(=O)c1ccc(Cl)cc1)c1ccco1` (stereo unspecified), the AC50 was 1000 nM (active).
`CS(=O)(=O)Nc1ccc(S(=O)(=O)N2CCOCC2)cc1`: the “activity, negative = inhibition” value is 12.7%.
As to `COc1ccc(CNc2ncncc2-c2ccccc2OC)c(OC)c1`, the AC50 is 2000 nM (active).
On to `CCn1c(-c2ccccc2Cl)nn(CC(=O)Nc2cc(Cl)ccc2Cl)c1=S`, for which the concentration at half-maximal activity (AC50) was 1780 nM (active).
On the same count and under the same terms, the same measure for `O=C(CNC(=O)c1ccco1)OCc1c(F)cccc1Cl`: 15800 nM (active).
With `c1ccc2c(N3CCNCC3)nc(-c3ccc4c(c3)OCO4)nc2c1`, the “activity, negative = inhibition” value was -12%.
`S=C1N(c2ccccc2)C(c2ccc(Cl)cc2)N2CCCN12` (stereo unspecified): the concentration at half-maximal activity (AC50) was 2240 nM (active).
On the same count and under the same terms, the result for `Cc1ccc(S(=O)(=O)/C(C#N)=C/c2c(N3CC(C)OC(C)C3)nc3ccccn3c2=O)cc1` (stereo unspecified) reads 14100 nM (active).
Turning to `CCn1c(-c2nonc2NC(=O)c2ccccc2)nc2ccccc21`, the AC50 is 1580 nM (active).
With `O=C(Cn1c(SCC(=O)N2CCc3ccccc3C2)nc2ccccc21)NC1CCCC1`, the half-maximal activity concentration (AC50) is 10000 nM (active).
On the same count and under the same terms, the same measure for `c1ccc2sc(SCSc3nc4ccccc4s3)nc2c1`: 1260 nM (active).
Take `CCCCc1n[nH]c2c1/C(=N/O)CC(c1ccccc1)C2` (stereo unspecified): the concentration at half-maximal activity (AC50) was 447 nM (active).
Take `O=C1/C(=C/c2ccccc2)[C@@H](NC2CCCCC2)c2ccccc21`: the half-maximal activity concentration (AC50) was 1260 nM (active).
In the case of `COc1cccc(-c2cncnc2Nc2ccc(F)cc2)c1`, the concentration at half-maximal activity (AC50) was 398 nM (active).
Same read-out and setting: the result for `CCCNC(=S)Nc1ccc(Br)cc1` reads 7940 nM (active).
For the compound `O=C(CC(NS(=O)(=O)c1ccc(Cl)cc1)c1ccco1)NCc1ccco1` (stereo unspecified), the AC50 was 7940 nM (active).
In the case of `CCOC(=O)c1c2ccc(OCC(=O)N/N=C/c3ccc(Cl)cc3)cc2n2ccccc12`, the AC50 was 2510 nM (active).
Still for that read-out and setting: the result for `CCCn1cnc2c(SCc3ccc(Cl)cc3)nc(N)nc21` reads 501 nM (active); that for `CCc1cccc(NC(=O)CN(C)S(=O)(=O)c2cnc[nH]2)c1`, 447 nM (active).
As for `COC(=O)C1=C(CSc2nncn2C)NC(=O)NC1c1ccc(F)cc1` (stereo unspecified), the “activity, negative = inhibition” value is -22.7%.
On to `COc1ccc(O[C@H]2C=C[C@@H](c3ccccc3)O[C@H]2CO/N=C(/C)CCC(=O)OC[C@@H]2O[C@H](c3ccccc3)C=C[C@@H]2Oc2ccc(OC)cc2)cc1`, for which the AC50 was 100 nM (active).
Turning to `C[N+]1(C)CCO[C@](O)(c2ccccc2)C1`, the activity, negative = inhibition was 42.8% [at 11.4 µM].
For the compound `NC[C@@H]1O[C@H](c2ccccc2)Cc2c1ccc(O)c2O`, the half-maximal activity concentration (AC50) is 1000 nM (active).
Still for that read-out and setting: the same measure for `Cc1nn(Cc2ccc(Cl)cc2)c(C)c1NC(=O)CSc1nc2c(c(C(F)(F)F)n1)CCc1ccccc1-2`: 2820 nM (active).
For the compound `O=C(OCc1cccc(F)c1)c1ccc2c(c1)-c1ccccc1C2=O`, the concentration at half-maximal activity (AC50) was 11200 nM (active).
`Cc1ccccc1NC(=O)c1cnc(Nc2nc3ccccc3s2)nc1C`: the “activity, negative = inhibition” value is -11.9%.
Regarding `COC(=O)c1ccc(C23CC2(C(NP(=O)(c2ccccc2)c2ccccc2)c2ccccc2)C3)cc1` (stereo unspecified), the half-maximal activity concentration (AC50) was 10000 nM (active).
Consider `Cc1cnc(CNc2ncncc2-c2ccoc2)cn1`, for which the “activity, negative = inhibition” value was -27.2%.
For the compound `Cc1n[nH]c(=O)n1-c1cccc(C(F)(F)F)c1`, the “activity, negative = inhibition” value is -22%.
Regarding `c1cncc(-c2ccc3ncnc(NCCN4CCOCC4)c3c2)c1`, the “activity, negative = inhibition” value was 13.4%.
For `CCC(=O)NC(Nc1sc2c(c1C(=O)OC)CCCC2)(C(F)(F)F)C(F)(F)F`, the AC50 is 3980 nM (active).
In the case of `Cc1ccc(CONC(=O)/N=C/N(C)C)cc1`, the AC50 was 4470 nM (active).
On the same count and under the same terms, the result for `CCCCOc1ccccc1N` reads 14100 nM (active); that for `CS(=O)(=O)c1nc(-c2ccccc2)cc(-c2ccccc2)c1C#N`, 794 nM (active).
Same read-out and setting: the result for `CN1CCN(S(=O)(=O)c2cc([N+](=O)[O-])ccc2N2CCCCCC2)CC1` reads 631 nM (active).
Turning to `CC(C)(C)n1ncc2c(=O)n(CC(=O)NCc3ccccc3Cl)cnc21`, the AC50 was 14100 nM (active).
Turning to `CN(C)S(=O)(=O)c1cc([N+](=O)[O-])ccc1N1CCCCCC1`, the concentration at half-maximal activity (AC50) is 5010 nM (active).
In the case of `Oc1ccccc1C(Sc1nc2ccccc2s1)Sc1nc2ccccc2s1`, the concentration at half-maximal activity (AC50) was 3160 nM (active).
Consider `CO[C@H]1COC(=O)[C@H](C)NC(=O)C/C=C\[C@@H](C)[C@@H](NS(=O)(=O)c2ccc(C)cc2)COC(=O)[C@H](OCc2ccccc2)/C=C\[C@@H]1C`, for which the activity, negative = inhibition was 6.49% [at 11.4 µM].
Turning to `CC(=O)c1c(C)[nH]c(C(=O)COc2ccc(C#N)cc2)c1C`, the AC50 is 8910 nM (active).
In the case of `CC(=O)O[C@H]1C2=CO[C@H](C)[C@H]3[C@H]4C5=C([C@H](O)[C@H]6O[C@@H]6C5=O)[C@H](O[C@H]4C)[C@@]23C(=O)[C@H]2O[C@@H]21`, the activity, negative = inhibition was 11.4% [at 11.4 µM].
As for `COc1ccc(S(=O)(=O)N2CCc3ccccc3C2)cc1OC`, the AC50 is 447 nM (active).
With `O=S(=O)(c1ccc(Cl)s1)N1CCc2ccccc2C1`, the concentration at half-maximal activity (AC50) is 708 nM (active).
Still for that read-out and setting: the same measure for `Cc1nc2sccc2c(=O)n1-c1cccc(Cl)c1`: 794 nM (active); for `O=C(c1ccc(N2CCCCC2)c([N+](=O)[O-])c1)N(Cc1ccccc1)c1ccccn1`: 14100 nM (active); for `c1ccc(NCCSc2nc3ccccc3s2)cc1`: 398 nM (active).
With `CC(/C=C/c1ccccc1)=N/NC(=O)CNC(=O)c1ccc2c(c1)OCO2`, the “activity, negative = inhibition” value was -24.7%.
Same read-out and setting: the same measure for `CCN1CCN(c2cc(=O)n(-c3cc(Cl)ccc3C)c(=O)[nH]2)CC1`: -12%.
With `CN1CCN(c2nc3c(c(=O)n(C)c(=O)n3C)n2C)CC1`, the activity, negative = inhibition was -9.69% [at 11.4 µM].
Same read-out and setting: the same measure for `CCCCn1c(SCC(N)=O)nc2ccc(N3CCOCC3)cc2c1=O`: -12.8%.
On the same count and under the same terms, the result for `COC(=O)[C@@H]1CC[C@H](C)[C@@H](c2ccc(C)cc2)N1C(=O)c1ccc(/C=N\O[C@@H](C)c2cn([C@H]3COC[C@H]3O)nn2)cc1` reads -29.4% [at 11.4 µM].
Regarding `COc1ccc(-n2c(=O)c(C)nc3cnc(Nc4ccccc4)nc32)cc1`, the “activity, negative = inhibition” value was -35.7%.
With `O=C(c1csnn1)N1CCC2(CC1)CN(Cc1cc(C(F)(F)F)cc(C(F)(F)F)c1)C2`, the “activity, negative = inhibition” value was 17.8%.
Same read-out and setting: the result for `OCCCNCc1ccccn1` reads 31.9% [at 11.4 µM]; that for `N#CCCn1c(=O)cnc2cnc(Oc3ccccc3)nc21`, -18.7%.
The same measure, in the same setting: the same measure for `CC(C)/C(=N/[N+](C)(C)C)c1ccccc1`: 18.6% [at 11.4 µM].
In the case of `CCN1C(=O)[C@H]2[C@H]3[C@H](O)[C@H](O)C/C(=N/O[C@@H](C)c4cn([C@H]5COC[C@H]5O)nn4)[C@@H]3CC[C@@H]2C1=O`, the activity, negative = inhibition was 27.9% [at 11.4 µM].
The same measure, in the same setting: the same measure for `O=C(O)c1cc(C(=O)O)nc(C(=O)O)c1`: 3.49% [at 11.4 µM].
As to `CC(/C=N/n1c(-c2cccnc2)n[nH]c1=S)=C\c1ccccc1`, the concentration at half-maximal activity (AC50) was 2820 nM (active).
On the same count and under the same terms, the same measure for `NCCSc1nc2ccccc2s1`: 1580 nM (active).
With `COc1ccccc1N1CCN(C[C@@H]2CN3C(=O)N(C)c4ccccc4C3=N2)CC1`, the “activity, negative = inhibition” value was -22.8%.
As for `CO/N=C(\C)CCN1CCCCc2nc(C)c(C)cc21`, the activity, negative = inhibition is -22.3% [at 11.4 µM].
Turning to `COCCNc1nc(-c2c(C)noc2C)nc2ccccc12`, the “activity, negative = inhibition” value is -17.6%.
`CCN1C(=O)[C@H]2[C@H]3[C@H](O)[C@H](O)C/C(=N/OCC(C)C)[C@H]3CC[C@@H]2C1=O`: the “activity, negative = inhibition” value was 28.2% [at 11.4 µM].
As for `Cc1ccc(-n2ncc3c(=O)n(CC(=O)NCC4CCCO4)cnc32)cc1` (stereo unspecified), the “activity, negative = inhibition” value was -21.8%.
The same measure, in the same setting: the same measure for `CO/N=C(\C)CCN1CCCc2nc(C)c(C)cc21`: -7.2% [at 11.4 µM].
With `COc1cc(-c2nnc(COC(=O)c3c4c(nc5ccccc35)CCCC4)o2)cc(OC)c1OC`, the AC50 is 1780 nM (active).
With `CS(=O)(=O)c1cnc2c(-c3ccc(F)cc3)cnn2c1N`, the “activity, negative = inhibition” value is -15.9%.
The same measure, in the same setting: the same measure for `CN(C)c1ccnc(-c2ccccc2C(F)(F)F)n1`: -34.4%.
In the case of `O=c1c(-c2ccc(F)cc2)nc2cncnc2n1-c1ccccc1`, the “activity, negative = inhibition” value is -41.3%.
With `CCn1c(=O)[nH]c2cc(Cl)c(Cl)cc21`, the “activity, negative = inhibition” value is -23.1%.
On to `Clc1ccccc1-c1ccc2ncnc(NC3CCNCC3)c2c1`, for which the concentration at half-maximal activity (AC50) was 3980 nM (active).
In the case of `NC(N)=N[C@@H]1C(O)[C@H](N=C(N)N)[C@@H](O)C(O)[C@H]1O` (stereo partly specified), the activity, negative = inhibition was 12.7% [at 11.4 µM].
Still for that read-out and setting: the same measure for `COc1ccccc1CN1CC2(CCN(C(=O)c3ccncc3)CC2)C1`: -42.2%.
On the same count and under the same terms, the same measure for `C[C@H]1CCCC=CC2C[C@H](OC(=O)CN(C)C)C[C@@H]2[C@@H](O)/C=C\C(=O)O1` (stereo partly specified): 8.1% [at 11.4 µM]; for `CC(=O)OC[C@@H]1O[C@H](CCO/N=C(\C)CCC(=O)OC[C@@H]2O[C@H](C#Cc3ccccc3)C=C[C@@H]2Oc2ccc(C)cc2)C=C[C@@H]1OC(C)=O`: -44.9% [at 11.4 µM].
Regarding `CCN1CCC[C@@H](OC(=O)C(c2ccccc2)c2ccccc2)C1`, the “activity, negative = inhibition” value is -20.1% [at 25.6 µM].
With `CCOC(=O)N1CCN(C(=O)c2cnc3n(c2=O)CCS3)CC1`, the “activity, negative = inhibition” value is -14.5%.
For `COc1ccccc1-c1cncnc1Nc1ccc(F)cc1`, the AC50 was 5010 nM (active).
The same measure, in the same setting: the result for `Oc1ccc(Cc2cc(Cl)cc(Cl)c2O)cc1Cl` reads 1260 nM (active).
On to `FC(F)(F)c1ccccc1-c1ccc2ncnc(NC3CCNCC3)c2c1`, for which the concentration at half-maximal activity (AC50) was 3980 nM (active).
Consider `CCOc1ccccc1Nc1ccc(N)cc1S(=O)(=O)O`, for which the activity, negative = inhibition was -16.1% [at 11.4 µM].
With `Cc1ccc(C)c(Cn2cnc3c(cnn3C(C)(C)C)c2=O)c1`, the half-maximal activity concentration (AC50) was 398 nM (active).
On to `FC(F)(F)c1ccccc1-c1ccc2ncnc(NC3CC3)c2c1`, for which the AC50 is 2000 nM (active).
Same read-out and setting: the result for `Cc1ccccc1-c1ccc2ncnc(NC3CC3)c2c1` reads 1260 nM (active).
